Measurements: the supplement of paper PMC6555819

Assays:
Experiment in all cases: PBM binding z-score (relative to random genomic background probes); higher = stronger binding; sequences stand for … in GC…GCGATTGACAGCGTAGAATGAAGG
[1] = tested on: FXR:RXRa (NR concentration 270 nM, RXRa partner concentration 90 nM)
Method in brief: (§1)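 Binding z-scores take random background probes as their reference. They come from custom Agilent 4×180K protein-binding microarrays incubated 1 h with ligand-free nuclear receptor dimers, with antibodies against each partner (one per run) detecting binding. Scanned fluorescence was regression-normalized.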

[2] = tested on: LXRa:RXRa (NR concentration 270 nM, RXRa partner concentration 90 nM)
Method in brief: as §1

[3] = tested on: LXRa homodimer (NR concentration 270 nM)
Method in brief: as §1

[4] = tested on: LXRb:RXRa (NR concentration 270 nM, RXRa partner concentration 90 nM)
Method in brief: as §1

[5] = tested on: LXRb homodimer (NR concentration 270 nM)
Method in brief: as §1

[6] = tested on: PPARa:RXRa (NR concentration 270 nM, RXRa partner concentration 90 nM)
Method in brief: as §1

[7] = tested on: PPARg:RXRa (NR concentration 180 nM, RXRa partner concentration 90 nM)
Method in brief: as §1

[8] = tested on: PPARg:RXRa 270nM:90nM, anti-RXR (NR concentration 270 nM, RXRa partner concentration 90 nM)
Method in brief: as §1

[9] = tested on: PPARg:RXRa 30nM:10nM, anti-RXR (NR concentration 30 nM, RXRa partner concentration 10 nM)
Method in brief: as §1

[10] = tested on: PPARg:RXRa 90nM:30nM, anti-RXR (NR concentration 90 nM, RXRa partner concentration 30 nM)
Method in brief: as §1

Sequence	PBM binding z-score [1]	PBM binding z-score [2]	PBM binding z-score [3]	PBM binding z-score [4]	PBM binding z-score [5]	PBM binding z-score [6]	PBM binding z-score [7]	PBM binding z-score [8]	PBM binding z-score [9]	PBM binding z-score [10]
CCGACTAGGTTATGGGGCATTCAGGCAACGGTGA	0.258	0.306	0.00117	0.464	-0.646	1.81	3.22	4.17	1.77	3.95
GCATGTAGATCAAGGTTAAGAAAGACTAAGCTAA	0.0428	0.684	-0.386	0.504	-0.805	1.47	1.33	2	0.418	1.55
GCTAGCAGGCCATTTGGGTCACTCATTGACGGGC	0.033	-0.0107	-0.528	-0.128	-0.903	1	0.357	0.27	-0.512	-0.18
AGTAAAAGTTCATCTAGGTAACGTAAGATATGCT	6.26	5.78	5.21	3.31	1.71	4.42	3.98	3.88	1.55	2.54
AGAATGAGGTTATACGTAGATCAGAGAAGAAAGT	2.4	1.86	0.0397	1.57	0.2	3.2	2.36	2.1	0.792	1.45
CCTAGCAGGCAAATCTGGGTCACTCAAGGCTTGA	0.679	1.35	-0.33	0.851	-0.654	3.07	2.26	2.58	0.128	1.8
GCATATAGGTAATACAAGGTGAATGTCCGATTGT	1.08	1.54	0.343	0.292	-0.289	1.08	1.37	1.14	0.382	0.743
AGAATGCGGTTAAGATCAGGGAAACAGAATACAT	-0.249	-0.195	-0.0658	-0.185	-0.913	-0.181	0.331	0.0448	0.301	0.258
TCAGCCAGGTGAAGGTAACTCAGGTACGCAGTCG	0.00852	1.19	-0.431	0.138	-1.48	0.696	0.4	1.32	2.09	1.5
AGAATGAGGTTATTAAGATTAGGGAATTGCGGTC	1.47	1.57	0.419	1.24	0.178	2.61	1.17	1.57	0.697	1.37
CCGACTGGGGCAAAGGTTACAATACTCAGTACGA	1.77	1.65	0.0321	2.42	-0.618	5.62	12.1	9.57	11.1	11.3
ATCTCTAGGTAACCAAGTGCAGTGAATGCCGAAC	-0.0336	0.0225	-0.464	-0.183	0.282	-0.0554	0.325	0.259	-0.0021	0.298
ACTAGCAGGCCAAGCGTCACTCAAGATTAGTCCG	-0.5	-0.376	-0.471	-0.815	-0.983	0.102	1.12	1.84	0.377	1.73
CCTTACGGGTCACTGACAGGTAATAGCATTTGGA	5.68	3.58	0.0221	3.16	-0.0553	5.08	4.51	4.42	1.29	3.12
TCGAGTAGGTTACCAATGGGGCTTTCAGCTTTCT	-0.0439	0.131	-1.06	0.62	-0.632	0.836	-0.121	0.803	1.11	0.796
TCTGCTACGTCAACGATGGTCAGCTAATCTGCTA	-0.231	-0.136	-0.622	-0.384	-0.541	-0.191	0.00276	0.525	1.6	1.1
ATCTCTAGGTGAAGTTCAGTGAAAGATCGATAGA	0.465	0.465	0.0389	0.0201	0.118	1.88	1.57	1.74	0.453	1.35
AGTCAAAGTGCAGGACGAGGTAACGTAAAGCACG	-0.105	-0.155	-0.419	-0.641	-0.89	0.169	1.06	1.03	0.301	0.389
TAGACTAGGTCATGGGCCAGTATACCACGCGAAC	3.63	2.6	0.103	1.81	0.438	4.41	7.24	6.34	4.78	6.07
ACTCGGAGGAAAAAGGTCAGAGCTACGCCAGTGA	2.49	3	0.501	2.45	-0.26	3.73	2.6	3.2	1.2	2.74
ATCTCTGGGTAAAGTTCAGTGAAAGATCGATAGA	1.19	1.87	1.6	1.39	1.23	2.87	4.06	5.26	3.21	4.78
TAGCCTACGTCATTGGGCCAGTATAGTACGCATC	-0.593	-0.86	-0.485	-0.66	-0.257	-0.37	0.495	-0.589	-0.293	-0.205
TCTAGCAGGCCAGAGGGTCACTCCAGAGGTACGG	0.862	0.694	-0.544	0.582	-0.995	1.91	1.19	2.54	1.72	2.31
TCTTGTAGATCAATAGAGGTTAAGGAAGTGCGCT	1.25	2.42	0.324	1.5	-0.201	2.08	0.136	1.99	3.04	2.63
